High-throughput results: PubChem, National Center for Advancing Translational Sciences (NCATS)
Shown is part of a subset that was picked to be rich in hits.
RE007 growth inh – less growth of the S. pombe RE007 Vpr strain. S. pombe RE007 Vpr strain, BacTiter-Glo ATP luminescence, 24 h. Potency, µM (top dose mostly 92.2 µM), for the others: at the top dose activity change, negative = less growth, usual class: inhibitors. hit rate 0.21% among 360,000. AID 651644; active = well fitted falling curve with a large enough effect; inconclusive = small, poorly fitted or top-dose-only effect; inactive = no such curve, though single readings can be large or run the other way; note: potency is the fitted concentration of half-maximal effect; % is set by controls: 0 for no effect and ±100 for the full control effect; nearly all actives have a fitted effect of over 50% in size
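Fission yeast RE007 carrying one integrated HIV-1 vpr copy, seeded at OD 0.01 in PMG+AL medium with 23 nL pinned compound. Grown 24 h at 30 degrees; viability read by BacTiter-Glo luminescence after 5 min.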
FBPA Giardia inh – blocks Giardia fructose-bisphosphate aldolase activity. Potency, µM (titrated, usually from 59.6 µM), without a hit: top-dose activity, negative = inhibition, hits mostly inhibitors. A8B2U2. hit rate 0.71% among 290,000. purified Giardia FBPA; note: potency is the fitted concentration of half-maximal effect; % is set by controls: 0 for no effect and ±100 for the full control effect; nearly all actives have a fitted effect of over 55% in size
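Giardia FBPA (40 nM reagent) was preincubated 10 min at RT with compound (up to 57.5 uM final), then substrate plus GAPDH/TPI/NAD/arsenate coupling system with diaphorase/resazurin was added; resorufin fluorescence (525/598 nm) was read after 20 min.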
Shiga inhibitor – blocks Shiga toxin action in Vero cells | Vero cells, Shiga toxin protein synthesis inhibition reporter | inhibition, % at 38.7 µM | hit rate 9.2% among 290,000 | AID 2315; in the data active = inhibition mostly above about 28%, no sharp cut-off; inactive = mostly below about 43%; note: 0% is about no effect
Tb PYK inh – inhibitors of Trypanosoma brucei pyruvate kinase; Q57TT1; TbPYK enzyme, Kinase-Glo Plus ATP luminescence, 45 min; Potency, µM (series often up to 76.8 µM), for inactives: at the highest dose activity, negative = inhibition, usual class: inhibitors; hit rate 0.12% among 410,000; AID 624173; note: potency is the fitted concentration of half-maximal effect; % is set by controls: 0 for no effect and ±100 for the full control effect; nearly all actives have a fitted effect of over 50% in size
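Luminescent Kinase-Glo Plus end-point after 45 min room-temperature reaction of T. brucei pyruvate kinase started with 130 uM ADP (final). Buffer TEA 50 mM pH 7.2 with KCl, MgCl2, BSA, Tween-20; titration-based qHTS with fitted concentration-effect curves.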
CHX counter – counter-screen for Shiga toxin inhibitors: cycloheximide protein synthesis inhibition | hit rate 12% among 300,000 | AID 2314 | cell reporter, cycloheximide protein synthesis inhibition counterscreen | max response, %; in the data active = max response mostly above about 13%, no sharp cut-off; inactive = mostly below about 14%; note: read at 38.3 µM for the half of the compounds with a filed dose; 0% is about no effect
LmPK inh – inhibitors of Leishmania mexicana pyruvate kinase. Q27686. Potency, µM (doses to about 57.5 µM), without a hit: at the highest dose activity change, negative = inhibition, actives largely listed as inhibitors. hit rate 0.37% among 290,000. purified LmPK, Kinase-Glo ATP luminescence, 1 h. AID 1721; note: potency is the fitted concentration of half-maximal effect; % is set by controls: 0 for no effect and ±100 for the full control effect
Target sequence (Q27686 whole entry, looked up): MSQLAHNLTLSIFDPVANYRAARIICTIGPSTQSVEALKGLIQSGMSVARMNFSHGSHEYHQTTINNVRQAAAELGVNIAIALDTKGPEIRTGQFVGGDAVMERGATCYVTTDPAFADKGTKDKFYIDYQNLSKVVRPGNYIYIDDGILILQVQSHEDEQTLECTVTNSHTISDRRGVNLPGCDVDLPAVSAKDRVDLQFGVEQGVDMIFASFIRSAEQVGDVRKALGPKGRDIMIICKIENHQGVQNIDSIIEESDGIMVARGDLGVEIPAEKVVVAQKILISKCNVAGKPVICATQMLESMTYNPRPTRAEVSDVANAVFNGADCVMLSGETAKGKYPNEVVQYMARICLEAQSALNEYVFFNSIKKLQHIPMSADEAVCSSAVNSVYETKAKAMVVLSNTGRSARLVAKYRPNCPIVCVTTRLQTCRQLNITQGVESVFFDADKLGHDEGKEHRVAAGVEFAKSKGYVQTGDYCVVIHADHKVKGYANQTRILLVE
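Kinase-Glo luminescence read after 1 h RT reaction of 0.1 nM LmPK with 0.5 mM PEP and 0.1 mM ADP. Activity scaled between uninhibited and enzyme-free controls.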
* = called active by the depositor; ? = inconclusive; . = no result shown; [ ] = another dose, or the depositor's remark. Unless noted, calls come from the whole dose curve; as a rule, active = well fitted curve in the direction sought with a large enough effect; inconclusive = small, poorly fitted or top-dose-only effect, or another doubt; inactive = no such curve, though single readings can be large; an effect the other way counts as inactive or inconclusive.

SMILES	RE007 growth inh	FBPA Giardia inh	Shiga inhibitor	Tb PYK inh	CHX counter	LmPK inh
COCCCN(C(=O)c1ccco1)c1nc(-c2ccc(OC)cc2)cs1	14%	2%	23	-12%	13*	1%
Clc1ccc2nc(CSc3nnc(-c4c[nH]c5ccccc45)o3)cn2c1	3%	.	.	10%	.	.
CN(C)C(=O)c1cccc(-c2cccc3nccn23)c1	-5%	.	.	1%	.	.
CC(=O)Nc1ccc(SCCN2CCN(CCc3ccccc3)CCC2=O)cc1	.	-2%	18	.	9	.
COc1cccc(/C=C(\C#N)c2nc3ccc(C)cc3[nH]2)c1OCC(=O)O	6%	-7%	40*	-1%	27*	0%
Cc1ccc(/C=C(\C#N)C(=O)N2CCCC2)c(C)c1	-26%	0%	125*	0%	37*	-7%
Cc1ccc(Cc2nc(-c3ccncc3)no2)cc1	-14%	8%	54*	8%	14	1%
CSc1ccccc1NC(=O)Nc1ccccc1	-19%	-9%	91*	-3%	25*	?
Cc1ccc(NC(=O)COC(=O)CCC2CCCC2)cc1S(=O)(=O)N1CCOCC1	1%	.	.	1%	.	.
COc1ccc(-c2noc(N(c3ccc(F)c(Cl)c3)c3nc(-c4ccc(OC)c(OC)c4)no3)n2)cc1OC	.	.	.	1%	.	.
O=C(c1ccc(F)cc1)c1ccc(N2CCCCC2)cc1	-2%	0%	97*	-2%	61*	3%
O=C(Cn1ccc(NC(=O)OCc2ccccc2)nc1=O)NCCc1c[nH]c2ccccc12	5%	.	.	0%	.	.
Cc1ccc(C(=O)OCC(=O)NCc2cccs2)c(C)c1	-6%	0%	113*	1%	41*	1%
O=c1c2oc3ccccc3c2n(Cc2cccc(C(F)(F)F)c2)c(=O)n1Cc1ccc2c(c1)OCO2	.	.	.	7%	.	.
COc1ccc(C(=O)Nc2ccc3cn[nH]c3c2)c(OC)c1	-3%	-10%	123*	3%	63*	-1%
COc1ccc(C(=O)NCCc2cn3ccccc3n2)cc1	2%	0%	43*	1%	18	-2%
N#C/C(=C\c1cc(Cl)c(OCc2ccc(Cl)cc2)c(Cl)c1)C(N)=O	.	0%	53*	.	30*	9%
COc1ccc(OCc2cc(-c3ccc(Cl)cc3)no2)cc1	11%	3%	35	2%	9	-2%
C[C@@H](C(=O)O)c1ccc(C(=O)c2ccccc2)s1	.	12%[21.7 µM]	.	-9%[33.2 µM]	.	.
O=C(NCc1ccc(Cl)cc1)c1cc2ccccc2oc1=O	1%	8%	11	-1%	14	-7%
Cc1c(N)cc(N)cc1C(=O)O	2%	4.5µM*	1	-3%	-2	-2%
Cc1nn(C)c(=O)c(N)c1-c1cc(-c2ccc(Cl)c(Cl)c2)n[nH]1	5%	-1%	6	0%	1	1%
Cc1ccccc1NC(=O)C(=O)NC(C)CCc1ccccc1 (configuration not stated)	10%	0%	-2	-1%	7	-1%
CCCSc1nn2c(=O)c3ccccc3nc2s1	?	1%	66*	7%	39*	14µM*
Clc1ccc(Cn2nc(-c3ccccc3)nc2-c2ccccc2)cc1	-1%	-1%	-5	-13%	7	-8%
SMILES	RE007 growth inh	FBPA Giardia inh	Shiga inhibitor	Tb PYK inh	CHX counter	LmPK inh
O=C(Cc1ccccc1)Nc1nc(=O)c2ccccc2s1	20%	.	-3	1%	0	1%
COc1ccc(-c2cc3c(=O)n(CC(=O)NCc4ccccc4OC)ncn3n2)cc1	-2%	8%	-3	9%	1	-2%
CCOC(=O)c1ccc(NC(=O)c2ccc(NC(=O)c3ccccc3)cc2)cc1	-2%	1%	-13	1%	-4	1%
Cc1c(Cl)cccc1NC(=O)c1ccco1	-15%	3%	.	2%	10	-3%
O=C(CS(=O)(=O)c1ccccc1)c1cc2ccccc2oc1=O	17%	9%	63*	-4%	32*	-7%
O=C(CSc1nnnn1C1CCCC1)NCCc1ccccc1	-2%	1%	49*	4%	23*	-1%
CCN(CC)c1ccc(/C=C(\C#N)C(N)=S)cc1	2%	-2%	39	2%	25*	-5%
CN(Cc1nccn1C)C(=O)c1cc(COc2ccc3ncccc3c2)on1	-9%	-1%	6	2%	-2	2%
O=C(Nc1cccc(C(F)(F)F)c1)c1ccco1	?	-5%	12	3%	11*	1%
O=C(Nc1ccccc1Cl)c1ccn[nH]1	-16%	.	110	-7%	20*	-7%
O=C(NNS(=O)(=O)c1ccccc1)c1cc2cc3ccccc3nc2s1	1%	-10%	54*	9%	11	3%
O=C(c1ccc2ccccc2n1)N(CCO)Cc1ccccc1	-5%	-15%	-10	1%	-3	-1%
CN(CC(=O)Nc1ccc(Cl)c(C(F)(F)F)c1)C(=O)Cc1ccsc1	-1%	.	.	11%	.	.
CC1CCc2c(C(=O)Nc3ccccn3)csc2C1 (configuration not stated)	?	-4%	70*	0%	47*	2%
Cc1ccc(Nc2nc(-c3ccc(C)cc3)c(CC(=O)O)s2)cc1	-7%	-20%	79	-12%	14*	5%
O=C(/C=C/c1cccc([N+](=O)[O-])c1)NCCSCc1c(Cl)cccc1Cl	12%	-4%	-13	-3%	-2	0%
CCC1Oc2ccccc2N(CC(=O)Nc2ccc3c(c2)OCCO3)C1=O (configuration not stated)	10%	0%	94*	7%	17*	2%
O=C(CCl)Nc1c(C(=O)Nc2ccc3c(c2)OCCO3)oc2ccccc12	-3%	.	84*	-4%	69*	-5%
CC(NC(=O)c1ccccc1Cl)NC(=O)c1ccccc1Cl	3%	7%	-11	-3%	-1	-5%
Cc1cc2c(s1)c1cnn(Cc3c(F)c(F)cc(F)c3F)c(=O)c1n2C	.	.	16	.	7	.
CC1=C(C(=O)Nc2ccccc2)C(c2ccncc2)n2nc(SCc3ccccc3Cl)nc2N1 (configuration not stated)	.	.	.	-1%	.	.
CCCCOc1ccc(NC(=O)c2cnc(C)cn2)cc1	5%	0%	54	-2%	13*	-8%
COc1cccc(N/C=C/C(=O)c2ccc(Cl)cc2)c1	-3%	-5%	92*	7%	63*	?
O=C1c2ccccc2NC2(CCCCC2)N1c1ccc(O)cc1	7%	4%	29	-11%	14*	-9%
CCS(=O)(=O)n1nc(-c2ccc(Cl)cc2)nc1N	7%	6%	30	0%	15	-2%
O=C(Nc1cccc(C(F)(F)F)c1)c1scc2c1OCCO2	1%	1%	36	4%	38*	-9%
